Experimental data from PubChem BioAssay.
Activity calls are given as the source filed them.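 Rule for the calls, unless noted: active = fluorescence slope after compound addition differing from the mean of all screened samples at 99.7% confidence, in either direction; inactive = the rest.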

Key:
[1] = inhibitors of TNFa-induced NFkB p65 translocation, primary screen, imaging, HUVEC, MLSMR starter and 10KST1 sets (AID 438;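 active = inhibition above 20% together with a positive visual image hit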;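 note: compound added about 3h40 before a 20 min TNFalpha stimulation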;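 for inhibition: signal is the nuclear over cytoplasmic p65 intensity ratio per well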); conditions: HUVEC TNFa-induced p65 nuclear translocation; cell count: measured here: nuclei count (cytotoxicity indicator), at 2.08 µM; inhibition: at 2 µM, stronger effect = higher value, 0% TNFa-plus-vehicle, 100% no-TNFa wells
[2] = reduction of polyQ htt aggregates in cells – imaging, exon1htt(103Q)mCFP cells, high-content imaging, primary screen (AID 483;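 active = visual image review flags a hit and inhibition of aggregation exceeds 20%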;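 note: compound exposure lasted 3 days before fixation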;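 for nuclei count: percent of the per-plate median nuclei count of sample wells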); conditions: exon1htt(103Q)mCFP cell line, aggregate imaging, at 2 µM; inhibition of aggregation: stronger effect = higher value; nuclei count: measured here: cell count, toxicity
[3] = endothelial E-selectin expression blockers – imaging, HUVEC, immunofluorescence, MLSMR starter and 10KST1 sets, primary screen (AID 487;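 active = visually confirmed hit in the image check and inhibition above 20%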;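 for inhibition: signal is fraction of cell area covered by stained E-selectin grains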;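 for nuclei count: 100% = median nuclei count of all wells on the same plate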); conditions: HUVEC TNFalpha-induced E-selectin immunofluorescence imaging, at 2 µM; inhibition: stronger effect = higher value; nuclei count: measured here: cell number, toxicity
[4] = target: Voltage-gated potassium channel subunit beta-2 (Rattus norvegicus) (UniProt P62483); experiment: inhibitors of rat Kvbeta2 reductase activity – biochemical, NADPH fluorescence, primary screen (AID 622;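 active = fluorescence slope higher than the sample average by over 3 SD, cut at about -0.22 in these data, passing the limit was not always enough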;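 note: slope of raw intensity against log time taken from 70 to 1610 s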); conditions: recombinant KvBeta, 4-cyanobenzaldehyde reduction, at 10 µM, stronger effect = higher value
[5] = target: Voltage-gated potassium channel subunit beta-2 (Rattus norvegicus) (UniProt P62483); experiment: enhancers of rat Kvbeta2 NADPH turnover – biochemical, NADPH fluorescence, primary screen (AID 623;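 active = NADPH fluorescence slope more negative than the mean of all samples by about 3 SD, 99.7% confidence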;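 note: fluorescence intensity change per second fitted from 20 to 320 s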); conditions: Recombinant KvBeta, NADPH fluorescence decrease slope, 10 min; at 10 µM; stronger effect = lower value
[6] = target: Alpha-2C adrenergic receptor (Homo sapiens) (UniProt P18825); experiment: compounds altering alpha2C-coupled GIRK flux – cell-based, HEK293 alpha2C/GIRK1/2, thallium flux, primary screen (AID 624); conditions: thallium flux BTC fluorescence, at 10 µM, actives lie on both sides;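 note: slope of fluorescence ratio to pre-addition baseline per second over 15 to 24 s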
[7] = blockers of RIG-like receptor reporter activation – cell-based, Sendai virus stimulus, luciferase, 10K MLSCN set, TLR/RLR signaling modifier project, primary screen (AID 602276;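 active = inhibition at or above 50% at 10 µM; inactive = inhibition below 50%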;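 note: firefly luciferase from ISG56 promoter only with Renilla not read in this screen; 0% = Sendai virus plus DMSO and 100% = medium plus DMSO without virus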); conditions: HEK293 RL24 IRF3 luciferase reporter, at 10 µM, stronger effect = higher value
[8] = TLR3 IRF3 reporter activation blockers – cell-based, poly I:C stimulus, luciferase, 10K MLSCN set, primary screen (AID 602277;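 active = inhibition of the reporter signal at or above 50%; inactive = inhibition below 50%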); conditions: HEK293-TLR3 RL24 IRF3 luciferase reporter, at 10 µM, stronger effect = higher value

Chain of Alpha-2C adrenergic receptor (Homo sapiens) (P18825 whole entry, looked up): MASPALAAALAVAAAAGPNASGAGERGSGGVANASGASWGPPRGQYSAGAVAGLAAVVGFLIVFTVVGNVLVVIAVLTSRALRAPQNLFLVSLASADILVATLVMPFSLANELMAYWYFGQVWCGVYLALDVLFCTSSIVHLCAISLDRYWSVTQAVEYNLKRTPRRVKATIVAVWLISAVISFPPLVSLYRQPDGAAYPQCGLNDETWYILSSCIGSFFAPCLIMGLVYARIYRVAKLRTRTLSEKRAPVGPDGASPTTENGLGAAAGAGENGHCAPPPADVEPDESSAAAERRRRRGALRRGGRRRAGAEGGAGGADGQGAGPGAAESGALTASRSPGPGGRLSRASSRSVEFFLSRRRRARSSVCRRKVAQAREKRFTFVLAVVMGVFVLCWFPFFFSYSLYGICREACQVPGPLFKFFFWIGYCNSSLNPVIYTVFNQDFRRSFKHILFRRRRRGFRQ
Chain of Voltage-gated potassium channel subunit beta-2 (Rattus norvegicus) (P62483 whole entry, looked up): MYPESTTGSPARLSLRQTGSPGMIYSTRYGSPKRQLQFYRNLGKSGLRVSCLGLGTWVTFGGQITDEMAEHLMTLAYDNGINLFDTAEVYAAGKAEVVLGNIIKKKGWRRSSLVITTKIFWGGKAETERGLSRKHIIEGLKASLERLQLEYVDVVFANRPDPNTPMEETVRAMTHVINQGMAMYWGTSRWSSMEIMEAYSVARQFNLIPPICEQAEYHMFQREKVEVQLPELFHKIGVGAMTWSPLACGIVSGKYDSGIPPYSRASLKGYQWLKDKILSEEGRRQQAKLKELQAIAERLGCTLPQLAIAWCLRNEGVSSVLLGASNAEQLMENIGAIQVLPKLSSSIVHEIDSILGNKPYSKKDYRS

Row | Compound | cell count [1] | inhibition [1] | inhibition of aggregation [2] | nuclei count [2] | inhibition [3] | nuclei count [3] | fluorescence slope [4] | NADPH fluorescence slope [5] | slope [6] | inhibition [7] | inhibition [8]
1 | CCc1c(C)c2ccc(OCC(=O)OC)cc2oc1=O | 342 | 2.2% (inactive) | 9.8% (inactive) | 78.5% | 32.2% (inactive) | 97.7% | -0.165 (inactive) | -1.1e-05 (inactive) | 0.00537 (inactive) | 12.5% (inactive) | 18.6% (inactive)
2 | Cn1c(=O)c2[nH]c(NCC3CCCO3)nc2n(-c2ccccc2)c1=O (stereo not drawn) | 359 | -0.4% (inactive) | -11.4% (inactive) | 108% | -80% (inactive) | 116% | -0.407 (inactive) | -7.1e-05 (inactive) | 0.00463 (inactive) | 14% (inactive) | 32.3% (inactive)
3 | CCOc1cc2[nH]c(=O)n(CCCCC(=O)NCc3ccco3)c(=O)c2cc1OCC | 394 | -17.9% (inactive) | -0.5% (inactive) | 117% | -41.6% (inactive) | 110% | -0.508 (inactive) | -6e-05 (inactive) | 0.00662 (inactive) | 9.08% (inactive) | 35.9% (inactive)
4 | O=C(Nc1ccc(N2CCOCC2)c(Cl)c1)c1ccc(Br)o1 | 708 | 8.2% (inactive) | 4.4% (inactive) | 103% | -109% (inactive) | 104% | -0.497 (inactive) | -0.000111 (inactive) | 0.00715 (inactive) | -54.1% (inactive) | -162% (inactive)
5 | CCOCCCNC(=O)C(NC(=O)c1ccccn1)c1ccc(C)cc1 (stereo not drawn) | 314 | -13.4% (inactive) | 2.7% (inactive) | 116% | -18.5% (inactive) | 111% | -0.592 (inactive) | -4e-05 (inactive) | 0.00635 (inactive) | 15.1% (inactive) | 18.1% (inactive)
6 | O=C1c2ccccc2C(Nc2ccc(-c3nc4ccccc4[nH]3)cc2)N1Cc1ccco1 (stereo not drawn) | 701 | -6.8% (inactive) | -10.2% (inactive) | 87.9% | -26.7% (inactive) | 108% | -0.589 (inactive) | -2e-06 (inactive) | 0.00641 (inactive) | -24% (inactive) | -47.4% (inactive)
7 | Cc1cccc(N2CCN(C(=O)c3cc4ccccc4oc3=O)CC2)c1C | 712 | -2.8% (inactive) | -28.9% (inactive) | 93.7% | -22.9% (inactive) | 117% | -0.565 (inactive) | -2.1e-05 (inactive) | 0.00624 (inactive) | -10.3% (inactive) | -10.8% (inactive)
8 | COc1ccc(CCNC(=O)CCN2C(=O)C3CC=CCC3C2=O)cc1OC (stereo not drawn) | 308 | -1.1% (inactive) | -8.1% (inactive) | 83.4% | -53.4% (inactive) | 103% | -0.605 (inactive) | -1.9e-06 (inactive) | 0.00675 (inactive) | 3.55% (inactive) | -2.15% (inactive)
9 | CC(C)Cn1c(=O)c(C(=O)Nc2ccccc2S(N)(=O)=O)c(O)c2ccccc21 | 740 | -1% (inactive) | -9.5% (inactive) | 99.4% | 60.6% (active) | 92.3% | -0.393 (inactive) | -3.1e-05 (inactive) | 0.00741 (inactive) | -1.36% (inactive) | -18.4% (inactive)
10 | COc1ccc(OC)c(S(=O)(=O)N2CCC(C(=O)NCc3ccccc3OC)CC2)c1 | 782 | -2.1% (inactive) | -13.8% (inactive) | 107% | -74.6% (inactive) | 133% | -0.517 (inactive) | -1.4e-05 (inactive) | 0.00487 (inactive) | 4.82% (inactive) | 13.9% (inactive)
11 | Cc1noc(C)c1C(=O)Nc1ccc(Cl)cc1C(F)(F)F | 327 | -13.5% (inactive) | 1.7% (inactive) | 99.5% | -6% (inactive) | 102% | -0.625 (inactive) | -1e-05 (inactive) | 0.0031 (inactive) | 17.2% (inactive) | 18% (inactive)
12 | O=C(c1cccnc1)N1CCc2ccccc21 | 414 | 3% (inactive) | 1.6% (inactive) | 108% | 24.6% (inactive) | 95.4% | -0.468 (inactive) | 1.9e-05 (inactive) | 0.00635 (inactive) | 10% (inactive) | 43.9% (inactive)
13 | CN(Cc1ccccc1)c1nc2c(c(=O)[nH]c(=O)n2C)n1Cc1ccccc1Cl | 364 | -1% (inactive) | -1.2% (inactive) | 108% | -18.5% (inactive) | 102% | -0.6 (inactive) | -2.7e-05 (inactive) | 0.00484 (inactive) | 16% (inactive) | 23.3% (inactive)
14 | C(=N\c1c(-c2ccccc2)nc2n1CCS2)/c1ccccc1 | 594 | -22.1% (inactive) | -0.7% (inactive) | 86% | 18.8% (inactive) | 43.9% | -0.458 (inactive) | -3.7e-05 (inactive) | 0.00231 (inactive) | 0.61% (inactive) | 10.6% (inactive)
15 | N#Cc1ccc(-c2csc(NC(=O)C3CC3)n2)cc1 | 718 | -9.6% (inactive) | 33.4% (inactive) | 93.9% | -25.2% (inactive) | 116% | -0.502 (inactive) | -1.9e-05 (inactive) | 0.00647 (inactive) | -27.3% (inactive) | -86% (inactive)
16 | CCCc1cc(=O)[nH]c(SCc2ccccc2)n1 | 651 | 6.7% (inactive) | -3.9% (inactive) | 99.8% | -110% (inactive) | 101% | -0.6 (inactive) | -1.1e-07 (inactive) | 0.00614 (inactive) | 9.4% (inactive) | 30% (inactive)
17 | CCn1c(SCC(=O)Nc2ccc3c(c2)OCO3)nnc1-c1ccccc1O | 468 | -6.3% (inactive) | 2% (inactive) | 113% | -143% (inactive) | 151% | -0.5 (inactive) | -5.6e-05 (inactive) | 0.0056 (inactive) | 11.9% (inactive) | 0.128% (inactive)
18 | Cc1[nH]nc2c1C(=O)CC(C)(C)C2 | 416 | -4.9% (inactive) | -16.7% (inactive) | 118% | -24.4% (inactive) | 117% | -0.347 (inactive) | -1.7e-05 (inactive) | 0.0065 (inactive) | -3.34% (inactive) | 17.1% (inactive)
19 | O=C(CN1C(=O)CCS(=O)(=O)c2ccccc21)NCc1ccc(F)cc1 | 529 | -7.7% (inactive) | 13.4% (inactive) | 95.8% | -92.3% (inactive) | 124% | -0.395 (inactive) | -7.6e-05 (inactive) | 0.00557 (inactive) | 15.3% (inactive) | 8.14% (inactive)
20 | COc1cccc(-c2noc(C3CCCN(C(=O)Cc4ccccc4)C3)n2)c1 (stereo not drawn) | 276 | -2.8% (inactive) | 5.5% (inactive) | 109% | 18.4% (inactive) | 115% | -0.609 (inactive) | -8.5e-06 (inactive) | 0.00584 (inactive) | 9.8% (inactive) | 14.1% (inactive)
21 | CC(C)C(NC(=O)c1ccc(S(=O)(=O)N2CCOCC2)cc1)c1nc2ccccc2[nH]1 (stereo not drawn) | 276 | 15.9% (inactive) | -10.8% (inactive) | 114% | 8.4% (inactive) | 98.7% | -0.436 (inactive) | -9.2e-05 (inactive) | 0.00591 (inactive) | 13.3% (inactive) | 26% (inactive)
22 | CC(=O)c1ccc(NS(=O)(=O)c2ccccc2)cc1 | 554 | -4.8% (inactive) | 0.4% (inactive) | 62.8% | -59.1% (inactive) | 92.5% | -0.467 (inactive) | 3.9e-05 (inactive) | 0.00323 (inactive) | -17.2% (inactive) | 7.05% (inactive)
23 | N#CC1=C(N)N(c2ccc(Oc3ccccc3)cc2)C(=O)C1 | 546 | -3.8% (inactive) | -0.2% (inactive) | 119% | -5.8% (inactive) | 128% | -0.481 (inactive) | -5.5e-05 (inactive) | 0.00638 (inactive) | 5.59% (inactive) | -5.96% (inactive)
24 | CSCCC(NC(=O)c1ccco1)C(=O)O (stereo not drawn) | 411 | 4.4% (inactive) | -0.5% (inactive) | 105% | -358% (inactive) | 143% | -0.534 (inactive) | -4e-05 (inactive) | 0.00451 (inactive) | -9.48% (inactive) | -11.3% (inactive)
25 | CC1CCN(C(=O)CSc2nnc(-c3ccc(S(=O)(=O)N4CCOCC4)cc3)n2C)CC1 | 446 | 3.5% (inactive) | -5.5% (inactive) | 97.2% | -169% (inactive) | 114% | -0.612 (inactive) | -4.4e-05 (inactive) | 0.00393 (inactive) | 3.11% (inactive) | 0.175% (inactive)
26 | CCOC(=O)N1CCN(CC(O)COc2ccccc2C(C)CC)CC1 (stereo not drawn) | 631 | -12.4% (inactive) | 0.6% (inactive) | 100% | -35.9% (inactive) | 122% | -0.612 (inactive) | -1.6e-05 (inactive) | 0.00663 (inactive) | 10.8% (inactive) | 35.4% (inactive)
27 | CCCc1cc(C(=O)Nc2ccc(C(C)=O)cc2)no1 | 566 | -4.4% (inactive) | 1.1% (inactive) | 128% | -58.4% (inactive) | 110% | -0.559 (inactive) | 1.4e-06 (inactive) | 0.00619 (inactive) | 15.4% (inactive) | -5.79% (inactive)
28 | CC1Cc2ccccc2N1S(=O)(=O)c1ccc2c(c1)n(C)c(=O)c(=O)n2C (stereo not drawn) | 339 | 6.6% (inactive) | -25.5% (inactive) | 96.4% | -21.1% (inactive) | 111% | -0.43 (inactive) | 6.1e-06 (inactive) | 0.00562 (inactive) | 19.2% (inactive) | 17.1% (inactive)
